From ChEMBL document CHEMBL3988442, “University of Dundee, Small-Polar-MMV Screening Library” (2021)
For some assays here: Results with a measured potency or affinity are listed apart.

Assays:
Parameters in all cases: scale not given: direction of the effect not stated beside the values
[1] = target: Protein translocase subunit SecA (Escherichia coli (strain K12)) (UniProt P10408); assay: Assay to Identify E. coli SecA ATPase Inhibitors; assay type: functional; details: 30 µM
[2] = target: T1, Ubiquitin-activating enzyme e1, putative (Leishmania donovani (strain BPK282A1)) (UniProt E9BSI1); assay: Leishmania donovani Ubiquitin Activating Enzyme (LdE1); assay type: functional; details: 30 µM
T1 sequence (whole entry): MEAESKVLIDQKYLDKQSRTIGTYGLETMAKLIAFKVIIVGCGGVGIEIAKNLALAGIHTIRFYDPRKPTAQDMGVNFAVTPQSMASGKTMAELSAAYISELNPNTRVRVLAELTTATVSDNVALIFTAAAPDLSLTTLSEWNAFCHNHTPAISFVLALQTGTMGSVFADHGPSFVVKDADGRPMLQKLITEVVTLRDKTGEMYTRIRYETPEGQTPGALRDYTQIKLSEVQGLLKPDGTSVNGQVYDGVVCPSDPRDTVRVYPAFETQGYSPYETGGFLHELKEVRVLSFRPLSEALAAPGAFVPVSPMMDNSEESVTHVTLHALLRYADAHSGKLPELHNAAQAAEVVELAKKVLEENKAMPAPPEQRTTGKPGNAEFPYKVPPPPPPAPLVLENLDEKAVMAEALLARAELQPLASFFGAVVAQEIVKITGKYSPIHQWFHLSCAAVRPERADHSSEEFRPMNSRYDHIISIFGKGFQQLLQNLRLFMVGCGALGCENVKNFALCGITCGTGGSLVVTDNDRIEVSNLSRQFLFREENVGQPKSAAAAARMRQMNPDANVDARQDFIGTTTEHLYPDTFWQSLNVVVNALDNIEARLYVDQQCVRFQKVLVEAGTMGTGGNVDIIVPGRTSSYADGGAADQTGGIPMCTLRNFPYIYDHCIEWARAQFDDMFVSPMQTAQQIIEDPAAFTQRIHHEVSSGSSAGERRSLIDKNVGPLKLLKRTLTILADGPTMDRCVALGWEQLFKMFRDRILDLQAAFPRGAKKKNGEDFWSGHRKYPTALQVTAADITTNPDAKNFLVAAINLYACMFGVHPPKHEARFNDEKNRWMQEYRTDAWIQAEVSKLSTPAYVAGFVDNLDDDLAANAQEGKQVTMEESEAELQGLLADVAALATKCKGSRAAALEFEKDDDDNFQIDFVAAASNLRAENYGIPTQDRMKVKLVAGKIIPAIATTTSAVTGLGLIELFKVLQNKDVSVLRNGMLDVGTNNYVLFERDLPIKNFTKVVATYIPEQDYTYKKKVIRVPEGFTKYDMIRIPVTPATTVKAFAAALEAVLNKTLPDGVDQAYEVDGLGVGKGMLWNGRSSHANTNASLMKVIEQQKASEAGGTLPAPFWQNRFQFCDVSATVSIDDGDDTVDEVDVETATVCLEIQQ

[3] = target: AMP-activated protein kinase, AMPK (Homo sapiens) (UniProt P54646+O43741+P54619+Q9UGJ0+Q9Y478+Q13131+Q9UGI9); assay: AMP-dependent Kinase enzyme assay. An in vitro enzyme assay that detects ADP turnover that is directly proportional to AMPK activity. This uses naive AMPK that is activated during the assay with MK-8722; assay type: functional; details: 30 µM
[4] = target: Sialic acid-binding Ig-like lectin 9 (Homo sapiens) (UniProt Q9Y336); assay: Hs-Siglec9 ALPHAscreen SOP 20170721; details: 10 µM
Trypanosoma cruzi = assay: Trypanosoma cruzi phosphomannomutase and mannose-1-phosphate guanylyltransferase assay; assay type: functional; details: 10 µM
[5] = target: T2, Arginase-2, mitochondrial (Homo sapiens) (UniProt P78540); assay: in vitro enzyme assay to detect the production of urea directly proportional to the activity of Arginase II; assay type: functional; details: 33.3 µM; further: in the data most compounds retested in dose-response had high values
T2 sequence (whole entry): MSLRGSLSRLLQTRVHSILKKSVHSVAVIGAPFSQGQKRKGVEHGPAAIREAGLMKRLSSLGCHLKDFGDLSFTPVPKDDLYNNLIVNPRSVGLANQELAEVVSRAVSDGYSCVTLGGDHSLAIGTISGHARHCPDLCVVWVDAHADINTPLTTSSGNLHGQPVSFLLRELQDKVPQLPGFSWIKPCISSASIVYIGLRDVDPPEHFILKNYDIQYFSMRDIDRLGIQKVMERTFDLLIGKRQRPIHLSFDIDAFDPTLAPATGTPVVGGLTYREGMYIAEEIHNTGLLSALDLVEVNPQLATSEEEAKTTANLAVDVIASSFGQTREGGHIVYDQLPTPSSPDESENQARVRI

[6] = target: T3, Proteasome subunit beta (Trypanosoma cruzi) (UniProt O96673); assay: Trypanosoma cruzi proteasome chymotrypsin-like activity (TcProtChymo) assay.; further: in the data most compounds retested in dose-response had high values; assay type: functional; details: 9.37 µM
T3 sequence (whole entry): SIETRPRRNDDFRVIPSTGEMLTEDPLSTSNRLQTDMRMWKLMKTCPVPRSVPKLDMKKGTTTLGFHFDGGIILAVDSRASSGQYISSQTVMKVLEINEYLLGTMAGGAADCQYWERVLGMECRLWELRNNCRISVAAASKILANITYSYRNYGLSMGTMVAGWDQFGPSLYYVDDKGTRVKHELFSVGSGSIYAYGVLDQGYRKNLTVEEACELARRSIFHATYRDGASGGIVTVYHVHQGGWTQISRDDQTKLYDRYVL

Homo sapiens = species on record: Homo sapiens; assay: To identify inhibition of the IFN signalling (Jak-Stat) pathway via expression of an eGFP reporter gene under the control of an IFN-stimulated response element (ISRE) containing MxA promoter.; assay type: functional; details: 30 µM
[7] = target: T4, Tyrosyl-tRNA synthetase, putative (Trypanosoma cruzi (strain CL Brener)) (UniProt Q4DSP6); assay: Trypanosoma cruzi tyrosyl tRNA synthetase (TcYRS) _High Tyrosine SOP; assay type: functional; details: 30 µM; further: in the data most compounds retested in dose-response had high values
T4 sequence (whole entry): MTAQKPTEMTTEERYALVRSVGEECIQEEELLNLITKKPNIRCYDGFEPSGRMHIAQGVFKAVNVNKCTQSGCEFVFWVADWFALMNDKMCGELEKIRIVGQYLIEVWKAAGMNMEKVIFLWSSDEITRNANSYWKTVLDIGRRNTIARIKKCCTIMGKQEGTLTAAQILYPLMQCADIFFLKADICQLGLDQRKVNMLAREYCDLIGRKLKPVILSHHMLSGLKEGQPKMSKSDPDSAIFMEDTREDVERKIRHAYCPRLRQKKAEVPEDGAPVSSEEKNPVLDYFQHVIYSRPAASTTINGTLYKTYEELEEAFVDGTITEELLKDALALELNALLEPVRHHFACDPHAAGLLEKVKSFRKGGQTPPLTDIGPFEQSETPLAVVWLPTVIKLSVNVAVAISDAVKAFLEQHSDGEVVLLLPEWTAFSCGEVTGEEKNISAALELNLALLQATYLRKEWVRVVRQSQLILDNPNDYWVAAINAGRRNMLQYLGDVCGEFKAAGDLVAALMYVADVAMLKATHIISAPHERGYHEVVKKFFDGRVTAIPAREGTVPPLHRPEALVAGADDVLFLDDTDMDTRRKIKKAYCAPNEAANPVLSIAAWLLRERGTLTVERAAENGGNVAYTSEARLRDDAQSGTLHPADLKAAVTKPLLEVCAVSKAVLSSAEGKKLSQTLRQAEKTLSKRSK

[8] = target: T4, Tyrosyl-tRNA synthetase, putative (Trypanosoma cruzi (strain CL Brener)); assay: Trypanosoma cruzi tyrosyl tRNA synthetase (TcYRS) SOP; assay type: functional; details: 30 µM
[9] = target: Chromo domain-containing protein 1 (Saccharomyces cerevisiae (strain ATCC 204508 / S288c) (Baker's yeast)) (UniProt P32657); assay: ScCHD-1 Enzyme Inhibition Assay; assay type: functional; details: 30 µM; further: in the data most compounds retested in dose-response had high values
Sequence of Chromo domain-containing protein 1 (Saccharomyces cerevisiae (strain ATCC 204508 / S288c) (Baker's yeast)) (P32657 whole entry, the tested form may be a part): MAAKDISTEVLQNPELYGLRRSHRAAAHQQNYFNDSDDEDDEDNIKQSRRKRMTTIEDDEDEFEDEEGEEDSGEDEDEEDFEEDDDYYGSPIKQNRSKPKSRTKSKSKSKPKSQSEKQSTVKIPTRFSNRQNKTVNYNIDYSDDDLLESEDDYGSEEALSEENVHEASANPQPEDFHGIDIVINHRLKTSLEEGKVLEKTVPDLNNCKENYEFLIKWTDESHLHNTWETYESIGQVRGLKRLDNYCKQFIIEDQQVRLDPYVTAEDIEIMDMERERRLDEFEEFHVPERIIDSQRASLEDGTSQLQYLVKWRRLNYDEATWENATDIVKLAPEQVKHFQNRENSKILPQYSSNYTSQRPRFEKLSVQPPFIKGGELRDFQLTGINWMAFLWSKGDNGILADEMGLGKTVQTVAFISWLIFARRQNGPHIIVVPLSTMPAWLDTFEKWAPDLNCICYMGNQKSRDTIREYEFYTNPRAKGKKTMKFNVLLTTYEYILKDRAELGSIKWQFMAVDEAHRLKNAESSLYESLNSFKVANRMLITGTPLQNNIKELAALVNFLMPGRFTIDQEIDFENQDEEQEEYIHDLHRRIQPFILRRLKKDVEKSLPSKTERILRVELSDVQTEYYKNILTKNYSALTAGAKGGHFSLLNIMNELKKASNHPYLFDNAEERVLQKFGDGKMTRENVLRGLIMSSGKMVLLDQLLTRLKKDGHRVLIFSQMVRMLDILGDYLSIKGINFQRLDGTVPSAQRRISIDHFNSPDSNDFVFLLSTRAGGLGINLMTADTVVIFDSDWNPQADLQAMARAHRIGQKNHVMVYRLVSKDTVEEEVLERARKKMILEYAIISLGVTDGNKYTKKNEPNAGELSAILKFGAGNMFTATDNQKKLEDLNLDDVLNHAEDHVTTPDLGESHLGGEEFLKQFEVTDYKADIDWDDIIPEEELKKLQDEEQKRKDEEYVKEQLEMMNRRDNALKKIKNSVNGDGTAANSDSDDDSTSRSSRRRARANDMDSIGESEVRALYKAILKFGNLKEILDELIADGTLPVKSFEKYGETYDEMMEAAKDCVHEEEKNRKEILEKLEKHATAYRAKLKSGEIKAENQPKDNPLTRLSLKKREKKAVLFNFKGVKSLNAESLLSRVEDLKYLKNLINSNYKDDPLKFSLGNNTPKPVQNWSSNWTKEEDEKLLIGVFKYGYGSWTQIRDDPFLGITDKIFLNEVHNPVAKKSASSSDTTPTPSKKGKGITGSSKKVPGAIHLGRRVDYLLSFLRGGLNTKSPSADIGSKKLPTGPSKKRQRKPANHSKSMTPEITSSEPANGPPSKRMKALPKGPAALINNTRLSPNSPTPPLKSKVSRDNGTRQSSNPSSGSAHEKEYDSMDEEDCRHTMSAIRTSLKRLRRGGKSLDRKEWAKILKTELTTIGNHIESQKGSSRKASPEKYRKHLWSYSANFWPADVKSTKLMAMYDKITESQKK

Sequence of Sialic acid-binding Ig-like lectin 9 (Homo sapiens) (Q9Y336 whole entry): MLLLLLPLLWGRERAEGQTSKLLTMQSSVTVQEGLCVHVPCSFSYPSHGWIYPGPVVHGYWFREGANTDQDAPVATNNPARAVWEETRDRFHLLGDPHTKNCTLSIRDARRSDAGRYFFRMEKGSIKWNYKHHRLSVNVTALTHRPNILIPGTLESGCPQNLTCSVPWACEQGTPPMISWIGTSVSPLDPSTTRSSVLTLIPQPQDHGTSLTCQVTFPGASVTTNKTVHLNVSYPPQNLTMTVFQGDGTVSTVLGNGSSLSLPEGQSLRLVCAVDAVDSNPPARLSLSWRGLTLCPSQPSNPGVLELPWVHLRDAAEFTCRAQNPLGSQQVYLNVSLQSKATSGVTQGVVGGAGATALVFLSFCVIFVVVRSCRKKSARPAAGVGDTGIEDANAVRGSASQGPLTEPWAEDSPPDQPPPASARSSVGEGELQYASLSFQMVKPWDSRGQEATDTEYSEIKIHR
Sequence of Protein translocase subunit SecA (Escherichia coli (strain K12)) (P10408 whole entry): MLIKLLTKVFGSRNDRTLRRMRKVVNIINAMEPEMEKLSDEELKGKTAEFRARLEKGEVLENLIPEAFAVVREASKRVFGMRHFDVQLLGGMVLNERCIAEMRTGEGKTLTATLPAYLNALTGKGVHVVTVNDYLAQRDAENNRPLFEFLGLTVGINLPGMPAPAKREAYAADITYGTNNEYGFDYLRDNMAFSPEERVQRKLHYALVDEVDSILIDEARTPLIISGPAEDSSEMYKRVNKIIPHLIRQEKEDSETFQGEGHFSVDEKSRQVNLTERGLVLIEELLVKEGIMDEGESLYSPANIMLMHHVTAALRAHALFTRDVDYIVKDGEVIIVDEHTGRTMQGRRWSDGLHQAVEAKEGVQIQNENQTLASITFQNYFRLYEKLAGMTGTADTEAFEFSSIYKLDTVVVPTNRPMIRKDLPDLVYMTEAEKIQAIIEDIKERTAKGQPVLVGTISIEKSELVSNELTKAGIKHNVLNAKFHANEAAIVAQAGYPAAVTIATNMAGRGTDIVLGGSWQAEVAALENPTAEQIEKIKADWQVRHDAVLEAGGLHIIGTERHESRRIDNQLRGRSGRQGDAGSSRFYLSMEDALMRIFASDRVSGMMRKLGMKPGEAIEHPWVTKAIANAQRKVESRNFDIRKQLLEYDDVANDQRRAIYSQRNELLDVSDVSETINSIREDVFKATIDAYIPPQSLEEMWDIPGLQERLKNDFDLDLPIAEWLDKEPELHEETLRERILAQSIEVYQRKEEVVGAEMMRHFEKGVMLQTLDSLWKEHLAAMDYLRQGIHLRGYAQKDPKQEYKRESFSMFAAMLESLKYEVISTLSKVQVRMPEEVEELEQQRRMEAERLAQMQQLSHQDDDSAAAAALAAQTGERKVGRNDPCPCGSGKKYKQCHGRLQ

Structure (SMILES) | Percent Effect [1] | Percent Effect [2] | Percent Effect [3] | Percent Effect [4] | Percent Effect (Trypanosoma cruzi) | Percent Effect [5] | Percent Effect [6] | Percent Effect (Homo sapiens) | Percent Effect [7] | Percent Effect [8] | Percent Effect [9]
Cc1occc1C(=O)N1CCC2(CCN(Cc3nccs3)C2)CC1 | -3.24% | 2.6% | 0.489% | 3.8% | 3.83% | -8.28% | -1.66% | -23.6% | 0% | -3.7% | 6.12%
CN(Cc1ccc(N2CCCCC2)cc1)Cc1noc(C(C)(C)C)n1 | -2.34% | -13% | -0.29% | 2.11% | 0.492% | 0% | 13.8% | 9.08% | -2.15% | -6.17% | -1.32%
CCC(=O)N1CCC(c2nnc(Cn3cncn3)n2C2CC2)CC1 | -0.998% | 15.3% | -1.98% | 12.9% | 5.34% | 16.3% | 17.7% | 0.244% | -1.05% | 15.4% | -3.53%
CN(CCc1ccccc1)C1CCCN(Cc2nccn2C)C1 (configuration not stated) | -4.99% | -39% | -1.69% | 5.27% | 8.36% | 0% | 9.48% | -25.8% | 6.45% | 6.17% | -8.68%
CCCN(C)C(=O)c1ccc2c(c1)[nH]c(=O)n2CCOCC | -5.32% | 2.7% | -7.14% | 42% | 8.11% | 2.38% | 9.65% | -3.55% | 2.65% | 17.1% | -9.7%
COc1ccc(C(=O)NCC(c2cccn2C)N2CCCC2)c(OC)c1 (configuration not stated) | -5.97% | 13% | -5.29% | -1.12% | 1.08% | -1.94% | 18.3% | -21.8% | 6.35% | 11.5% | -8.35%
COCCN(Cc1nc2c(cnn2C)c(=O)[nH]1)Cc1ccco1 | -2.48% | 16.2% | -7.78% | -3.6% | -4.43% | 5.61% | 12.6% | 4.47% | 9.36% | 18.5% | -4.09%
Cc1cc(C(=O)N[C@@H]2CCNC[C@H]2O)ccc1Cl | -1.58% | 5.41% | 1.58% | 10.1% | 6.56% | -1.91% | 11.4% | -9.87% | 6.88% | 4.88% | -2.88%
O=C1N(CCCc2ccccc2)CCCC1(O)CNCc1ccccc1 (configuration not stated) | -3.24% | 2.7% | -10.2% | 31.6% | 4.4% | -0.248% | 8.5% | -7.46% | 8.6% | 18.5% | -3.9%
Cc1cn2c(n1)CCC(NC(=O)CCC(F)(F)F)C2 (configuration not stated) | -7.86% | -7.89% | -7.17% | 16.2% | 5.51% | 0.36% | 3.64% | -6.31% | 3.45% | 16.1% | -6.39%
c1cnc(N2CCC3(COCc4cnc(-c5cccnc5)nc43)C2)nc1 (configuration not stated) | -3.71% | -2.7% | 12.2% | -3.8% | -1.86% | -5.41% | 1.11% | 3.84% | -1.08% | -10.3% | -4.41%
Cc1ccc(-c2cc(CNC(=O)N3CCC(CO)CC3)on2)cc1 | -2.94% | 21.6% | 1.9% | -3.05% | -4.74% | -0.185% | 14.9% | 14% | 6.93% | 13.4% | -4.09%
CC1CN(C(=O)CN(Cc2ccccc2Br)C2CC2)CCO1 (configuration not stated) | -1.13% | 0% | 4.5% | 0.479% | 3.82% | -3.16% | -4.77% | 13.8% | 3.81% | 7.06% | -7.55%
CCc1c(C(=O)N2CCCN(C(C)=O)CC2)cnn1C(C)(C)C | -5.01% | 23.7% | -6.43% | 9.75% | 3.27% | 1.08% | 6.68% | -2.15% | 7.39% | 25.9% | -9.24%
Cc1ccc(-c2nnc(CN3CCc4cnc(C)nc4C3)o2)cc1 | -4.56% | 0% | -17.5% | 15.5% | 11.2% | -13.9% | 10.4% | 15.6% | 18.8% | 30.5% | -10.7%
Cc1nn(C)c(Cl)c1C1CCCN1C(=O)c1cc[nH]n1 (configuration not stated) | -1.54% | 2.7% | -1.34% | 13.1% | 2.74% | -2% | 8.83% | -3.1% | 2.46% | 11.1% | -9.56%
CCn1cc(CN2CC3CCCN3C[C@H]2C)c(C)n1 (some centres not stated) | -2.31% | 9.46% | 3.58% | -8.58% | -1.98% | -2.09% | 20.3% | 2% | 4.3% | 9.09% | -14.7%
O=C(c1ccoc1)N1CC[C@H]2OCC[C@@]2(COc2ncccc2F)C1 | -6.18% | 18.9% | -5.57% | 25.4% | 3.23% | 2.73% | 6.78% | -2.11% | 4.3% | 21% | -7.11%
CC(C)n1cc(CN2CCCN(C(=O)c3nccnc3N)CC2)cn1 | -3.12% | 13.5% | -6.54% | -11.2% | -0.586% | 5.83% | 17% | 21.2% | 8.91% | 11% | 5%
CCN(Cc1ccc2c(c1)OCCO2)C(=O)NCc1nc(C)cs1 | 0.275% | 10.4% | -0.784% | -5.04% | -0.294% | 4.84% | 14.6% | 11.4% | 4.76% | 11.8% | -19.3%
CNc1nc2c(s1)C(c1cccc(F)c1F)CC(=O)N2 (configuration not stated) | -2.38% | 13.2% | -61.3% | -2.61% | 0.876% | 4.73% | 18.9% | 7.67% | -11.7% | -13% | -8.74%
CCS(=O)(=O)c1ccccc1N1CCC(NC(=O)c2ccc[nH]2)CC1 | -4.07% | 8.11% | 1.8% | 7.6% | 6.78% | -7.95% | 2.15% | 13% | 8.91% | 18.3% | -1.36%
